# Measurements: PubChem BioAssay (NCATS)
# Activity calls are given as the source filed them. How the calls were made is not given here.
# Tested on: HIV-1 nucleocapsid protein NCp7 (binding to TG oligonucleotide)
# Assay: HIV Nucleocapsid (AID 346);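 further: potency is for inhibitors that block NC binding and lower polarization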
# Settings: HIV-1 NC / fluorescein-TGTGTGTG probe, fluorescence polarization
# How it was run: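 Fluorescence polarization binding of 100 nM HIV-1 NC to 10 nM fluorescein-labelled TG4xF oligonucleotide. Buffer was Hepes pH 7.5 with 250mM NaCl, 1uM ZnCl2, TCEP and 2-mercaptoethanol. Compounds were incubated 1 hr at room temperature before the read.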
# Potency means the concentration at half of the fitted maximal effect.
row,Compound,Potency
1,CN(C)c1ncc2nc(-c3cccs3)c(=O)n(-c3ccccc3)c2n1,> 4 µM (inactive)
2,Cc1noc(C)c1C(=O)N1CCC2(CCCN(c3ccccc3)C2)CC1,> 20 µM (inactive)
3,CN(C)C(=O)c1ccc(-c2nccc(N(C)Cc3ccco3)n2)cc1,> 20 µM (inactive)
4,COc1ccc(Oc2ncc3ncc(=O)n(C)c3n2)cc1,> 20 µM (inactive)
5,COCCn1c(=O)c(C)nc2cnc(Oc3ccccc3)nc21,> 20 µM (inactive)
6,COc1ccc(-n2c(=O)c(-c3cc(F)cc(F)c3)nc3cnc(N4CCNCC4)nc32)cc1,> 20 µM (inactive)
7,Cn1cccc1C(=O)N1CCC2(CC1)CN(c1cccc(-c3ccccc3)c1)C2,> 20 µM (inactive)
8,CN1CCN(c2ncncc2-c2ccccc2Cl)CC1,> 20 µM (inactive)
9,COc1ccccc1CNc1nc(-c2c(C)noc2C)nc2ccccc12,> 20 µM (inactive)
10,Cc1noc(C)c1C(=O)N1CCC2(CCN(Cc3nccs3)CC2)CC1,> 20 µM (inactive)
11,CN(C)C(=O)c1ccc(-c2nc(Nc3ccncc3)c3ccccc3n2)cc1,> 20 µM (inactive)
12,N#CCCn1c(=O)c(-c2ccc(Cl)cc2)nc2cnc(N3CCOCC3)nc21,> 20 µM (inactive)
13,COc1cccc(Cn2c(=O)c(C)nc3cnc(OC)nc32)c1,> 20 µM (inactive)
14,Cc1cnc(CNc2nc(-c3ccccc3C(F)(F)F)nc3ccccc23)cn1,> 20 µM (inactive)
15,O=C(c1ccncc1)N1CCC2(CC1)CN(c1ncccn1)C2,> 20 µM (inactive)
16,COc1ccccc1CNc1ccnc(-c2ccoc2)n1,> 20 µM (inactive)
17,COc1ncc2nc(-c3cccc(C#N)c3)c(=O)n(CCC#N)c2n1,> 20 µM (inactive)
18,Cc1noc(C)c1C(=O)N1CCC2(CC1)CN(c1ccccn1)C2,> 20 µM (inactive)
19,COc1ccc(-c2nc3cnc(OC)nc3n(C[C@H]3CCCO3)c2=O)cc1,> 20 µM (inactive)
20,O=c1cnc2cnc(N3CCOCC3)nc2n1C1CC1,> 20 µM (inactive)

row,Compound,Potency
1,O=c1cnc2cnc(Nc3ccccc3)nc2n1Cc1ccc(F)cc1,> 20 µM (inactive)
2,COc1cccc(Nc2ncc3nc(C)c(=O)n(C)c3n2)c1,> 20 µM (inactive)
3,CN1CCN(c2ncc3nc(-c4cccc(C#N)c4)c(=O)n(C[C@H]4CCCO4)c3n2)CC1,> 20 µM (inactive)
4,CN(Cc1ccco1)c1nc(-c2ccoc2)nc2ccccc12,> 20 µM (inactive)
5,FC(F)(F)c1ccccc1-c1ccc2ncnc(NCc3cccnc3)c2c1,> 20 µM (inactive)
6,O=C(Oc1ccccc1)N1CCC2(CC1)CN(c1ccccc1)C2,> 20 µM (inactive)
7,N#CCCn1c(=O)c(-c2ccccc2)nc2cnc(Nc3ccccc3)nc21,> 20 µM (inactive)
8,CN(C)c1ncc2nc(-c3cccs3)c(=O)n(C[C@H]3CCCO3)c2n1,> 20 µM (inactive)
9,COc1ccc(-n2c(=O)c(C)nc3cnc(OC)nc32)cc1,> 20 µM (inactive)
10,Cc1noc(C)c1C(=O)N1CCC2(CCN(C(=O)NC(C)C)CC2)CC1,> 20 µM (inactive)
11,O=C(Nc1cccc(F)c1)N1CC[C@@]2(CCCN(C(=O)c3cc(C(F)(F)F)cc(C(F)(F)F)c3)C2)C1,> 20 µM (inactive)
12,CN(C)C(=O)c1ccc(-c2cncnc2NCc2cccs2)cc1,> 20 µM (inactive)
13,Cc1cccc(CNc2ncnc3ccc(-c4cccc(NS(C)(=O)=O)c4)cc23)c1,> 20 µM (inactive)
14,N#Cc1cccc(NC(=O)N2CC[C@@]3(CCCN(C(=O)c4cccc(F)c4)C3)C2)c1,> 20 µM (inactive)
15,CN(C)c1ccc(-c2cncnc2N(C)Cc2ccco2)cc1,> 20 µM (inactive)
16,Cn1c(=O)c(-c2ccc(Cl)cc2)nc2cnc(OCc3ccccc3)nc21,> 20 µM (inactive)
17,CN1CCN(c2ncc3nc(-c4ccc(F)cc4)c(=O)n(Cc4cccs4)c3n2)CC1,> 20 µM (inactive)
18,COc1cccc(-c2cc(NCc3cccs3)ncn2)c1,> 20 µM (inactive)
19,CN(C)c1ncc2nc(-c3ccc(F)cc3)c(=O)n(CCc3ccccc3)c2n1,> 20 µM (inactive)
20,CN(Cc1ccco1)c1cc(-c2cccnc2)ncn1,> 20 µM (inactive)
